# Assay outcomes: PubChem, National Center for Advancing Translational Sciences (NCATS)
# Cruzain inh noDet: qHTS Assay for Promiscuous and Specific Inhibitors of Cruzain (without detergent); AID 1476, 2009; Potency, µM, for inactives: max response, negative = inhibition, actives largely listed as inhibitors; Cruzipain (Trypanosoma cruzi), P25779; purified cruzain, Z-FR-AMC fluorescence, no detergent; actives 2.3% (n = 200,000);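 further: plate controls were enzyme without inhibitor for no effect and buffer without enzyme for full effect; nearly all actives have a fitted effect of over 40% in size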
# Target sequence (P25779 123-467 limits assumed): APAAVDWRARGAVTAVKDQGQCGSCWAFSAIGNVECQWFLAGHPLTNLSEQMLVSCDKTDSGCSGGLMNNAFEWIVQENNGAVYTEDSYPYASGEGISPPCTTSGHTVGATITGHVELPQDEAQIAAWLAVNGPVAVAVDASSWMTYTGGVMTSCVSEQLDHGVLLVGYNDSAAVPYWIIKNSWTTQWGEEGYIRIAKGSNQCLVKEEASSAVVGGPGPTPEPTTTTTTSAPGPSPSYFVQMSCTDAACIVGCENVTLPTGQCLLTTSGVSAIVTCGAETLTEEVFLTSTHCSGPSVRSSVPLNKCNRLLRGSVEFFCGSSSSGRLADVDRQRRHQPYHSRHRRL
#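 Detergent-free condition (0.00005% Triton X-100) in acetate buffer pH 5.5 with DTT. 1.5 nM enzyme and compound were pre-mixed 15 min, then 2 uM Z-FR-AMC substrate added; reaction progress from fluorescence change between first and third reads (60 s).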
# Cruzain Triton: qHTS Assay for Promiscuous and Specific Inhibitors of Cruzain (with detergent) | Cruzipain (Trypanosoma cruzi), P25779 | purified cruzain, Z-FR-AMC fluorescence, 0.01% Triton | Potency, µM, for the others: max response, negative = inhibition, hits mostly inhibitors | actives 0.43% (n = 200,000) | AID 1478, 2009;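 further: plate controls were neutral wells for no effect and buffer without enzyme for full effect; nearly all actives have a fitted effect of over 40% in size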
#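 Cysteine protease activity tested under reducing, mildly acidic conditions (100 mM sodium acetate pH 5.5, 5 mM DTT) plus 0.01% Triton X-100. Cruzain 1.5 nM; substrate Z-FR-AMC 2 uM; 15 min compound preincubation at room temperature.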
# * marks the source's active call; other numbers are inactive results; ? = inconclusive. An excerpt weighted towards active compounds, which were near 2.5% of everything screened. The call rests on the fitted dose curve; in most records, active means well fitted curve in the direction sought with a large enough effect; inconclusive means small, poorly fitted or top-dose-only effect, or another doubt; inactive means no such curve, though single readings can be large; an effect the other way counts as inactive or inconclusive. Potency means the concentration at half of the fitted maximal effect.
SMILES,Cruzain inh noDet,Cruzain Triton
O=C(NCCc1cccs1)C12CN(Cc3ccccc3)CC1C(c1cccc([N+](=O)[O-])c1)=NO2 (centres undefined),12.6µM*,3.3%
O=[N+]([O-])c1cc(/C=N\Nc2nccs2)ccc1O,31.6µM*,17.8µM*
O=C(CSCc1ccccc1)N/N=C/c1ccccc1OCc1ccccc1,1.0%,-0.5%
O=C1/C(=C/c2ccc(N3CCCC3)cc2)NC(=S)N1C1CC1,4.2%,-5.3%
Cc1cccc(CCNC(=O)c2ccc(CSCc3cccc(Cl)c3)o2)c1,-2.8%,-6.8%
COc1ccc(S(=O)(=O)N(CCO)c2ccccc2CN(C)CC=Cc2ccc(Cl)cc2)cc1,?,-0.8%
Cc1ccc(CNC(=O)c2nn(C)c3c2CSc2ccc(C)cc2-3)cc1,20µM*,-3.5%
CCOC(=O)c1c(C)c(-c2ccccc2)n(CC(=O)NCc2ccccc2)c1C,-15.2%,0.7%
Cc1ccccc1CS(=O)(=O)c1nnc([C@H](Cc2ccccc2)NC(=O)OC(C)(C)C)o1,?,14.1µM*
COc1ccc(CNC(=O)C(CCSC)NS(=O)(=O)c2ccc3c(c2)oc(=O)n3C)cc1 (centres undefined),0.2%,-0.3%
CN(C)c1ccc(C(=O)NCc2ccc3c(c2)CCN3C(=O)c2ccc(Cl)cc2)cc1,-1.6%,5.6%
O=C(CSC1=NCCN1)C1COc2ccccc2O1 (centres undefined),1.26µM*,0.5%
O=C(CCc1ccccc1)NC(NC(=S)Nc1cccc(Cl)c1)C(Cl)(Cl)Cl (centres undefined),7.94µM*,-0.9%
CCOC(=O)C1=C(CN2CCN(c3ccc(Cl)cc3)CC2)NC(=O)NC1c1ccc(OC)cc1 (centres undefined),-2.6%,0.1%
COC(=O)C/C=C/[C@@H](C)[C@H](OC)c1c(Br)ccc2c1OCO2,-4.9%,-0.8%
O=C(O)c1cc2c(s1)-c1ccccc1OC2,25.1µM*,?
Cc1cc(C)nc(NC(=NCCc2c[nH]c3ccccc23)NC(=O)Nc2ccc(Cl)c(Cl)c2)n1,7.94µM*,-2.4%
Cc1ccc(C)c(NC(=O)C(=O)NCCc2csc(-c3ccc(C(F)(F)F)cc3)n2)c1,-8.2%,-1.8%
COCCn1c(-c2ccccc2)c(C)n2c3c(=O)n(C)c(=O)n(C)c3nc12,-5.5%,-1.3%
COc1ccccc1CNC(=O)CCCCn1c(=O)c2ccccc2n(CC(=O)Nc2cccc(Cl)c2)c1=O,-8.0%,-2.0%
CCOC(=O)[C@H](CCc1ccccc1)N[C@@H](C)C(=O)N1[C@H](C(=O)O)C[C@H]2CCC[C@@H]21,-9.7%,-3.3%
O=C(O)c1ccc2c(c1)N(Cc1ccc(F)cc1Cl)C(=O)c1ccccc1S2,?,-0.7%
O=C(Nc1nc(-c2ccccn2)cs1)c1ccc(Br)s1,?,-24.1%
COc1cccc(C(=O)Nc2ccc(-n3nncc3-c3ccccc3)cc2)c1,-5.0%,2.1%
Cc1cc2cc3c(cc2nc1SCC(=O)Nc1nc(C)c(C)s1)OCO3,31.6µM*,4.7%
SMILES,Cruzain inh noDet,Cruzain Triton
CCN(CC)CCCNC(=O)CCCn1ncn2c(cc3occc32)c1=O,-4.2%,-1.1%
Cc1ccc(C)c(-c2ccc(=O)n(C(C)C(=O)Nc3ccccc3C(F)(F)F)n2)c1 (centres undefined),?,-7.4%
Cc1cc(C)c(-c2csc(-c3cc4ccccc4oc3=O)n2)cc1C,5.2%,-0.2%
COc1cccc(C2CC(=O)N3CN(C4CCCCC4)CSC3=C2C#N)c1 (centres undefined),9.7%,28.2µM*
CC(C)C(c1nnnn1C1CCCC1)N1CCc2ccccc21 (centres undefined),1.9%,0.0%
O=C(/C=C/c1ccco1)N/C(=C\c1ccccc1)C(=O)NCCc1nc2ccccc2[nH]1,-18.4%,-17.8%
COc1ccc(COc2cc(-c3cccc(OC)c3)nc3ccc(NC(=O)c4ccccc4)cc23)cc1,7.94µM*,2.5%
N#C/C(=C\Nc1ccc2c(c1)OCCO2)c1nc(-c2ccccc2)cs1,?,-3.3%
CSCC[C@H](NC(=O)CC(C)(C)C)c1nc2ccccc2[nH]1,-5.9%,-0.5%
Cc1ccc(S(=O)(=O)Nc2ccc3c(c2)c2c(n3S(=O)(=O)c3ccc(C)cc3)CCCC2=O)cc1,7.94µM*,-4.5%
Cc1ccc(NC(=O)Cn2c(=O)n(Cc3ccccc3)c(=O)c3c2c2cc(C)ccc2n3C)cc1,-7.2%,1.1%
Cc1cc(C)c(NC(=O)CSc2ncc3c(n2)-c2cc(Cl)ccc2N(C)S3(=O)=O)c(C)c1,-1.3%,5.3%
COc1ccc(OC)c(NC(=O)CSC2=Nc3ccccc3C3=NC(CCC(=O)NCc4ccco4)C(=O)N23)c1 (centres undefined),18.4%,-1.0%
CCCCSc1nnc2n(-c3ccc(OC)cc3)c(=O)c3c4c(sc3n12)COC(C(C)C)C4 (centres undefined),13.0%,-1.3%
C/C=C/C(=O)OCC(=O)Nc1nc2ccc(C)cc2s1,20µM*,0.2%
CC(C)(C)c1ccc(C(=O)NC(Cc2c[nH]c3ccccc23)C(=O)OCC(=O)c2ccc(Br)cc2)cc1 (centres undefined),10µM*,-4.0%
COc1ccc(Nc2oc(-c3ccc(COc4ccccc4C)o3)nc2C#N)cc1,?,-4.6%
O=C(NC(=S)Nc1nc(-c2ccc(Br)cc2)cs1)c1cccnc1,3.98µM*,4.2%
CCOC(=O)C1CCCN(c2nc3c(S(=O)(=O)c4ccc(C)c(C)c4)nnn3c3ccc(Cl)cc23)C1 (centres undefined),-21.4%,-11.6%
COCCCNC(=O)Cn1c(=O)n(-c2cccc(C)c2)c(=O)c2c1c1cc(C)ccc1n2C,6.7%,0.7%
CCCOc1ccc(-c2c(C(=O)N/N=C/c3ccc(OC)cc3)nnn2-c2nonc2N)cc1,?,-8.3%
O=C(Nc1sc2c(c1C(=O)NCC1CCCO1)CCC2)c1cc(=O)c2cc(Cl)ccc2o1 (centres undefined),-0.9%,-1.4%
COc1ccccc1CNC(=O)c1cc(Sc2cccc(Cl)c2)nc2ccccc12,-8.9%,6.6%
COc1ccc(N=Nc2nc(-c3ccccc3)c(-c3ccccc3)[nH]2)cc1,25.1µM*,-2.4%
COc1cc(NC(=S)NC(=O)c2ccccc2C)ccc1NC(=O)c1cccs1,-21.1%,0.6%
SMILES,Cruzain inh noDet,Cruzain Triton
Cc1cc(C)c(Nc2nc3ccccc3n3c(C)nnc23)c(C)c1,-6.6%,-2.1%
O=C(O)c1ccc(CNCc2ccc(Cl)cc2)s1,16.4%,-1.1%
O=C1NC(=O)c2cc(Nc3ccc(F)cc3)c(Nc3ccc(F)cc3)cc21,-8.7%,-0.6%
CCCn1c(-c2ccc(S(=O)(=O)N3CCOCC3)cc2)csc1=Nc1ccc(OCC)cc1,18.8%,-4.3%
C=Cc1ccc(Cn2c(=O)n(-c3cccc(C)c3)c(=O)c3c2c2cc(C)ccc2n3C)cc1,25.1µM*,-18.4%
COCCNC(=O)C1(C)Oc2ccccc2NC1=O (centres undefined),-2.2%,-4.4%
CCn1cc2nc(SCC(=O)Nc3ccccc3C(F)(F)F)n(Cc3ccc(C)cc3)c(=O)c2n1,?,6.4%
COc1cccc2c1Oc1ncccc1N(c1ccc(C(=O)NCc3ccccc3Cl)s1)C2,25.1µM*,-25.0%
CCOC(=O)c1ccc(N2CCN(c3cc(Cl)ccc3C)CC2)c(NC(=O)Nc2ccc(OCC)cc2)c1,-0.9%,0.1%
COc1ccc(Oc2ncc3nc(-c4cc(F)cc(F)c4)c(=O)n(C[C@H]4CCCO4)c3n2)cc1,2.3%,-2.5%
O=S(=O)(c1ccc(F)cc1)n1ccc(-c2cccc(OCc3c(F)cccc3Cl)c2)n1,-11.6%,10.4%
O=[N+]([O-])c1ccc(-c2cn(-c3ccc(Cl)cc3)c(=S)[nH]2)cc1,?,-0.6%
O=C(CNC(=O)c1ccc(Cl)cc1Cl)OCC(=O)c1ccc2c(c1)OCCO2,3.16µM*,3.16µM*
Cc1ccc(NC(=O)CC2Nc3ccccc3NC2=O)cc1C (centres undefined),0.1%,-11.8%
CC(=O)Nc1nnc(-c2ccc3c(c2)CCCC3)o1,-10.0%,-1.8%
O=C(Nc1ccc(OCc2cc(=O)n3ccccc3n2)cc1)c1ccccc1Cl,7.4%,4.5%
COc1ccc(Cn2c(SCc3ccccc3C)nc3cc(OC)c(OC)cc3c2=N)cc1,?,15.8µM*
